Usually viability stands for a read-out of living cells in per cent, often relative to untreated cells. Usually inhibition stands for the change of the read-out against control, counted positive when it falls.

Results filed as inconclusive are left out. Active and inactive are the calls of the source.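 How the source made its calls, unless noted: active means viability increase at or above a cutoff of the median across tested compounds plus 3 SD (cut at about 8.5% in these data, passing the limit was not always enough); inconclusive means some gains above the cutoff, reason not given; inactive means the rest.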

Test [1] is described as follows: Her2 expression decrease, cell viability multiplex – SKBR3 breast tumor cells, AlphaScreen, ATP viability, primary screen (AID 461;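 active means Her2 level under about 52% in both replicate screens, with viability over 70% of control, limit read from the data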;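 on Her2 level: lower value means less Her2 protein in the cells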;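 on viability: percent of carrier control wells set as 100% viability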). As to conditions: SKBR3 Her2 protein level, 18-24 h, measured here: SKBR3 viability, ATP luminescence, at 10 µM. A general note: In Alpha technology, singlet oxygen from a donor bead excites a nearby acceptor bead.
Test [2] deals with Receptor tyrosine-protein kinase erbB-2 (Homo sapiens) (UniProt P04626). The description is as above. The conditions noted are these: 18-24 h, at 10 µM, stronger effect = lower value.
Test [3] can be described thus: reduced viability of SK-BR-3 breast cancer cells – cell-based, 24 h, human, pilot screen (AID 572;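 active means viability at or below 10% of carrier control in both of two separate runs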;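 further: compound exposure lasted between 18 and 24 h rather than exactly 24 h; 100% = carrier-treated control wells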). As to conditions: SK-BR-3 viability, CellTiter-Glo luminescence, at 10 µM, stronger effect = lower value. A general note: ATP-based viability assays read luminescence as a measure of living cells.
The nature of test [4]: HUVEC growth inhibition – cell-based, human, primary screen (AID 575;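 active means viability at or below 30% in both replicate assays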;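 further: 100% = median of untreated cell wells with 0.1% DMSO on each plate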). The conditions noted are these: HUVEC proliferation, CellTiter-Glo luminescence, 72 h; at 10 µM; stronger effect = lower value.
A short description of test [5]: H69AR cell proliferation blockers – human, duplicate replicates, primary screen (AID 580;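 active means viability at or under a set limit in both replicates, limit being median viability minus 3 SD, cut at about 48% in these data, passing the limit was not always enough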;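 further: 100% = mean luminescence of untreated wells and 0% = no signal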). The conditions noted are these: H69AR lung tumor cells viability, ATP luminescence, 72 h; at 10 µM; stronger effect = lower value.
A short description of test [6]: MRP1 drug-resistance reversers in H69AR cells – cell-based, doxorubicin co-treatment, pilot screen (AID 601;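 active means viability loss from added drug above about 55%, and viability with drug at most 40%, in both replicates, limit read from the data, passing the limit was not always enough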). The conditions noted are these: CellTiter-Glo, 72 h, at 10 µM; for differential viability (reversal): stronger effect = higher value.
Test [7] is described as follows: yeast transport mutant growth inhibition pilot in 384-well plates, post-Golgi transport modulator project (AID 636; in the data active means inhibition above about 31%). As to conditions: absorbance 615 nm, about 18 h, stronger effect = higher value.
The nature of test [8]: growth suppression of yeast trafficking mutant, preliminary HTS, modulators of trafficking downstream of Golgi apparatus project, 1536-format plate, OD 615 nm (AID 637; in the data active means inhibition above about 30%). The conditions noted are these: yeast transport mutant growth, absorbance 615 nm, 18 h; stronger effect = higher value.
Test [9] can be described thus: S. cerevisiae growth inhibition in permissive medium (OD615), pilot counter-assay for S. cerevisiae lifespan shortening project, permissive growth control (AID 705;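 active means growth inhibition above 25% in both replicates, a cutoff set 3 SD above the mean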). The conditions noted are these: OD615, 24 h, at 10 µM, stronger effect = higher value.
The nature of test [10]: S. cerevisiae growth inhibition in restrictive medium, OD615, pilot screen, restrictive growth control, yeast lifespan reduction project (AID 706;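 active means growth inhibition above a set limit, 3 SD over mean compound inhibition, in both replicates, cut at about 43% in these data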;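 further: modified DeaD lifespan yeast strain shifted to restrictive glucose medium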). The conditions noted are these: OD615, 48 h, at 10 µM, stronger effect = higher value.
Test [11] can be described thus: doxorubicin toxicity protection in MRP-1 cells – H69AR cells, CellTiter-Glo, duplicate, MRP-1 activator project, pilot screen (AID 807).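 Further: compound pretreatment 18-22 h then 72 h combined with doxorubicin; 0% = doxorubicin alone and 100% = vehicle without doxorubicin.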 The conditions noted are these: H69AR viability with doxorubicin, CellTiter-Glo luminescence; at 10 µM; stronger effect = higher value.
Test [12] is described as follows: viability of HCT116 without oncogenic beta-catenin – human colon tumor cells, pilot screen (AID 823;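 active means cell viability at or below a set limit in both duplicate runs, the limit being the all-compound median minus 4 SD, cut at about 23% in these data, passing the limit was not always enough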;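 further: 0% = wells killed by 20 µM Hyamine and 100% = untreated DMSO cell wells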). The conditions noted are these: HCT116 beta-catenin knockout viability, CellTiter-Glo, 60 h; at 10 µM; stronger effect = lower value.
The nature of test [13]: viability of PTEN-null HCT116 cells – cell-based, HCT116 clonal line, CellTiter-Glo, pilot screen (AID 824;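 active means viability at or below 27.92% in each of two runs, the all-compound median minus 4 SD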;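 further: 0% = 20 µM Hyamine control and 100% = vehicle cell control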). The conditions noted are these: HCT116 PTEN-deleted viability, 60 h, at 10 µM, stronger effect = lower value.
Test [14] in a line: RAM pathway blockade in budding yeast – dse1pr::URA3 reporter, 5-FOA selection, pilot screen (AID 869;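 active means inhibition over a set limit, the all-compound mean plus 3 SD, in both replicate runs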;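 further: 0% = DMSO wells with no growth and 100% = 10 µM 1-NA-PP1 with full growth; RAM network block rescues cells from 5-FOA so hits raise OD615 growth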). As to conditions: S. cerevisiae dse1pr::URA3 5-FOA growth, OD615, 2 d; at 10 µM; stronger effect = higher value; strain carries analog-sensitive mutant Cbk1 kinase.
A short description of test [15]: RAM signaling pathway blockade in yeast – S. cerevisiae, Pdr1DBD-CYC8 efflux-inhibited sensitized strain, primary screen (AID 1298;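 active means RAM network inhibition above 8.4% in each of two replicates, 3 SD over the compound average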;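 further: 0% = DMSO untreated cells without growth and 100% = 10 µM 1-NA-PP1 full growth; higher means more yeast growth rescued from 5-FOA killing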). The conditions noted are these: S. cerevisiae cbk1-as DSE1-URA3 strain, 5-FOA growth OD615, 2 d; at 50 µM; stronger effect = higher value.
[16] abbreviates: H69AR cells + 2 uM doxorubicin, measured here: viability with 2 uM doxorubicin, stronger effect = lower value.
Where [17] appears, read: H69AR cells, compound alone cytotoxicity.

Chain of Receptor tyrosine-protein kinase erbB-2 (Homo sapiens) (P04626 whole entry, looked up): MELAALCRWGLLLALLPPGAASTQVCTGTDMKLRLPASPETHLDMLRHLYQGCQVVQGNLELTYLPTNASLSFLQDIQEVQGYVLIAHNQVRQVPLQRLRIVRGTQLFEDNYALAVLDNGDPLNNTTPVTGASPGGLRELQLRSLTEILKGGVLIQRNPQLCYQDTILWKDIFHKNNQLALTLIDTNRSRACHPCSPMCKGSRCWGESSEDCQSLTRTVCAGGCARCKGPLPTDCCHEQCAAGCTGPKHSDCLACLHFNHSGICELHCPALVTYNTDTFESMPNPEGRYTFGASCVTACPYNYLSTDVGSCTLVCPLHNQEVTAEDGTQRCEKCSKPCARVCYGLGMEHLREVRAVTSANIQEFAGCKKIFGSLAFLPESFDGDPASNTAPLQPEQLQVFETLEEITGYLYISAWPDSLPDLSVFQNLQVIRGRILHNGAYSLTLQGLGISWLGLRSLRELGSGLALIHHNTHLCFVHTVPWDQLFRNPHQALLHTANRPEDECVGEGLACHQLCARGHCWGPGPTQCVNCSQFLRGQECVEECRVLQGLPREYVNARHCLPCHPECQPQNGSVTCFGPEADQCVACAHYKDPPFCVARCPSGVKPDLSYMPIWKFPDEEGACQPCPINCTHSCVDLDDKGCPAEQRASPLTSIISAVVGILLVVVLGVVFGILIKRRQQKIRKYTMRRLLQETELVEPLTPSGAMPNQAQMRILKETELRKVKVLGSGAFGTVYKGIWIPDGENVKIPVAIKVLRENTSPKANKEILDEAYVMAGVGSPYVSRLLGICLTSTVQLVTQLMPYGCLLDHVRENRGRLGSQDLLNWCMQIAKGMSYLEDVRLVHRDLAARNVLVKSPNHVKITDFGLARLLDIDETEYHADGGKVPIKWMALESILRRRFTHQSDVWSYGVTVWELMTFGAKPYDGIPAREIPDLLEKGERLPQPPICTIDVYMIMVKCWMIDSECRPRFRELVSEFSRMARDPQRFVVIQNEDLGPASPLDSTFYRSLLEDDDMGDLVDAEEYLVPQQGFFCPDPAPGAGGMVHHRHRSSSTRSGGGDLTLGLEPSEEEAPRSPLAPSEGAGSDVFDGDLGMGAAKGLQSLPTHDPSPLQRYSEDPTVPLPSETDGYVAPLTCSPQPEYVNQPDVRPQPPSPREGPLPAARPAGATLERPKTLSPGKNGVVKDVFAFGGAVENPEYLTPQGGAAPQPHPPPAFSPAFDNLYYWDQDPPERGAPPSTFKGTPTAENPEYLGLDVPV

Regarding `CCN1CCN(Cc2nc3c(c(=O)n(C)c(=O)n3C)n2CC(=O)c2ccccc2)CC1`, the viability is 100% in [1]; 100% (inactive) in [3]; 95.5% (inactive) in [4]; 98.5% (inactive) in test [5]; 95.8% in test [6] (setting [16]); 98.5% in test [6] (setting [17]). In addition, the viability is 100% (inactive) in test [12] and 105% (inactive) in test [13]. The Her2 level in test [2] was 108% (inactive). For the same molecule, the differential viability (reversal) in test [6] (H69AR cells + 2 uM doxorubicin) is 2.67% (inactive). In addition, the inhibition in [7] was -4.13% (inactive); in test [8], -0.33% (inactive); in [14] it was 1.33% (inactive). Also, the growth inhibition was 5% (inactive) in [9] and -14% (inactive) in test [10]. Besides, the viability increase in test [11] was -1.56% (inactive). In addition, the RAM network inhibition in test [15] is 3.98% (inactive).
Turning to `CCCCC(NS(=O)(=O)c1ccc(OC)cc1)C(=O)O` (stereo not given), the viability in [1] is 110%; in test [3], 110% (inactive); in test [4], 101% (inactive); in [5], 98.4% (inactive); in test [6] (setting [16]), 93.9%; in [6] (setting [17]) it was 98.4%. The figures for the viability in test [12] and in [13] were 99.1% (inactive) and 97.1% (inactive), respectively. The Her2 level in test [2] was 108% (inactive). For the same molecule, the differential viability (reversal) in [6] (H69AR cells + 2 uM doxorubicin) is 4.5% (inactive). For the same molecule, the inhibition was -0.39% (inactive) in test [7], -4.17% (inactive) in test [8] and 1.7% (inactive) in test [14]. Also, the growth inhibition in test [9] is -19.3% (inactive); in [10], -7.24% (inactive). For the same molecule, in test [11], the viability increase was 0.29% (inactive). The RAM network inhibition in [15] is 3.29% (inactive).
Regarding `Cc1cccc(-n2ncc3c(N4CCC5(CC4)OCCO5)ncnc32)c1`, the viability in test [1] was 106%; in [3], 106% (inactive); in test [4], 76% (inactive); in test [5], 42.6% (active); in test [6] (setting [16]), 53.8%; in [6] (setting [17]) it was 42.6%. Moreover, the viability is 78% (inactive) in [12] and 59.5% (inactive) in test [13]. For the same molecule, in test [2], the Her2 level was 92.5% (inactive). Further, in test [6] (H69AR cells + 2 uM doxorubicin), the differential viability (reversal) was -11.1% (inactive). Moreover, the inhibition in [7] was -4.4% (inactive); in test [8] it was -9.33% (inactive); in test [14], 1.75% (inactive). The growth inhibition in test [9] is -2.87% (inactive); in test [10] it was -15.6% (inactive). In addition, the viability increase in test [11] was -7.22% (inactive). In addition, in [15], the RAM network inhibition was 3.86% (inactive).
As to `COc1ccc(NC(=O)C2Cc3ccccc3C(=O)O2)cc1` (stereo not given), the viability in test [1] was 90%; in [3], 90% (inactive); in [4] it was 104% (inactive); in [5], 91.8% (inactive); in test [6] (setting [16]), 85.9%; in [6] (setting [17]), 91.8%. Further, the viability in [12] was 105% (inactive); in [13], 104% (inactive). Further, in test [2], the Her2 level is 92.5% (inactive). In addition, the differential viability (reversal) in [6] (H69AR cells + 2 uM doxorubicin) is 5.95% (inactive). The inhibition is -2.53% (inactive) in test [7], -1.67% (inactive) in test [8] and 1.79% (inactive) in test [14]. Also, the growth inhibition in [9] was 1.22% (inactive); in test [10], 1.67% (inactive). Further, the viability increase in test [11] is 0.31% (inactive). Besides, the RAM network inhibition in test [15] was 3.16% (inactive).
On to `CCOC(=O)c1ccc2[nH]c3c(c2c1)CN(C)CC3`, for which the viability in [1] is 94%; in test [3] it was 94% (inactive); in test [4], 86.6% (inactive); in [5], 93.7% (inactive); in test [6] (setting [16]), 85.8%; in [6] (setting [17]) it was 93.7%. Moreover, the values for the viability in test [12] and in test [13] were 44% (inactive) and 56.9% (inactive), respectively. The Her2 level in test [2] is 87.5% (inactive). Further, the differential viability (reversal) in test [6] (H69AR cells + 2 uM doxorubicin) is 7.91% (inactive). Moreover, the inhibition in test [7] was -4.27% (inactive); in test [8], -0.83% (inactive); in [14], 0.51% (inactive). The growth inhibition in test [9] is -4.7% (inactive); in test [10] it was 10.1% (inactive). Besides, the viability increase in test [11] was 0.26% (inactive). The RAM network inhibition in test [15] was 0.47% (inactive).

The values above are taken from PubChem BioAssay.
